Common to all, as to set-up: scale not given: direction of the effect not stated beside the values
Assay [1] has as its target Protein translocase subunit SecA (Escherichia coli (strain K12)) (UniProt P10408). As to the kind of experiment: Assay to Identify E. coli SecA ATPase Inhibitors. As to conditions: 30 µM. Format: functional.
Assay [2] concerns the target T1, Ubiquitin-activating enzyme e1, putative (Leishmania donovani (strain BPK282A1)) (UniProt E9BSI1).
T1 sequence (whole entry): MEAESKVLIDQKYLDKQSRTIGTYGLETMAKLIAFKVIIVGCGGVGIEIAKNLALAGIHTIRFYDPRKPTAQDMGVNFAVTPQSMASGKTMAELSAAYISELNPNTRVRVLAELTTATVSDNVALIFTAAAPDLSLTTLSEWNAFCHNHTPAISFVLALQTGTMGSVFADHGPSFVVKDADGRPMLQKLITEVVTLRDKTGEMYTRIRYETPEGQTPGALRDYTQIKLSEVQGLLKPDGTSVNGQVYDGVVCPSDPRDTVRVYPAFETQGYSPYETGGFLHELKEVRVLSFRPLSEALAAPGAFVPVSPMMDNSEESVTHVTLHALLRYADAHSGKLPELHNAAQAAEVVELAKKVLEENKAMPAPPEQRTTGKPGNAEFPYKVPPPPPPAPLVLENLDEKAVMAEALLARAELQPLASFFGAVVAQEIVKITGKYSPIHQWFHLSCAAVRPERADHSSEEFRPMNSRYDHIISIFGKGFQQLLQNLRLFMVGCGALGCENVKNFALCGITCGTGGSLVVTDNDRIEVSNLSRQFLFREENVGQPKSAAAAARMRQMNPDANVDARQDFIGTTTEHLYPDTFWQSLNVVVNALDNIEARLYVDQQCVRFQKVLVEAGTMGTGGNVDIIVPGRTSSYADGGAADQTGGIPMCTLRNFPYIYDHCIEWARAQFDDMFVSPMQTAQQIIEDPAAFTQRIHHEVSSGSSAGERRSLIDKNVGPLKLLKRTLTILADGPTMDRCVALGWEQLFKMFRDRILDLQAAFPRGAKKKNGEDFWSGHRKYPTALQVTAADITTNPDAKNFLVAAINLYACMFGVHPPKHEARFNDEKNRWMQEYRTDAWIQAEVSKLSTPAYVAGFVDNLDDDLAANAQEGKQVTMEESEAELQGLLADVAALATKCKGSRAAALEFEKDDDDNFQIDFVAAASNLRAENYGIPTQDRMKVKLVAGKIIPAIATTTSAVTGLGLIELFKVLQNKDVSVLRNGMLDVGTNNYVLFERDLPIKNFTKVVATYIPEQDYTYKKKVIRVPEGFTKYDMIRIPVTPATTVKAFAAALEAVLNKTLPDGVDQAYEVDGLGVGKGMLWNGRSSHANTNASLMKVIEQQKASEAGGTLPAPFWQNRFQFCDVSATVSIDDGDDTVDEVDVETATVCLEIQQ
As to the kind of experiment: Leishmania donovani Ubiquitin Activating Enzyme (LdE1). As to conditions: 30 µM. The class given is functional.

Assay [3] deals with Sialic acid-binding Ig-like lectin 9 (Homo sapiens) (UniProt Q9Y336). As to the kind of experiment: Hs-Siglec9 ALPHAscreen SOP 20170721. As to conditions: 10 µM.
A further assay deals with Trypanosoma cruzi. Nature of the assay: Trypanosoma cruzi phosphomannomutase and mannose-1-phosphate guanylyltransferase assay. The class given is functional. Particulars: 10 µM.
In assay [4] the target is T2, Arginase-2, mitochondrial (Homo sapiens) (UniProt P78540).
T2 sequence (whole entry): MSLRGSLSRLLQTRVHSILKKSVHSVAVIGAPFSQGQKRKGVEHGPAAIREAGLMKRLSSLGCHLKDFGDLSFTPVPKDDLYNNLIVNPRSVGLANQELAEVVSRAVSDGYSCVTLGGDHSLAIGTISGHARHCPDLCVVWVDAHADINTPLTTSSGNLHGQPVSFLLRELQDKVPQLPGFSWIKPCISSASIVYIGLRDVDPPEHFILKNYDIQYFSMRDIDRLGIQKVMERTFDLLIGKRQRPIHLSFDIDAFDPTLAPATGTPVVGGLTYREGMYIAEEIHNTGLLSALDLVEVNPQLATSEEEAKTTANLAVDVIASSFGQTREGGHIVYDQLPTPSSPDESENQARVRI
As to the kind of experiment: in vitro enzyme assay to detect the production of urea directly proportional to the activity of Arginase II. Note: in the data most compounds retested in dose-response had high values. The class given is functional. As to conditions: 33.3 µM.

Assay [5] has as its target T3, Proteasome subunit beta (Trypanosoma cruzi) (UniProt O96673).
T3 sequence (whole entry): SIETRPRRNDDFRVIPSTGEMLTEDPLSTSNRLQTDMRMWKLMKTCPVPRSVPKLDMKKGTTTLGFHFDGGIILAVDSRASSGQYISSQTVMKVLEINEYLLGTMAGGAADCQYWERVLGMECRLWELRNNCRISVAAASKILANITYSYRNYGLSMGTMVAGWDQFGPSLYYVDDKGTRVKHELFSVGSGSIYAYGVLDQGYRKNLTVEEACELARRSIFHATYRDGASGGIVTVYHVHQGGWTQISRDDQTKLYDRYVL
Nature of the assay: Trypanosoma cruzi proteasome chymotrypsin-like activity (TcProtChymo) assay. Note: in the data most compounds retested in dose-response had high values. Format: functional. As to conditions: 9.37 µM.

Another assay is filed under the species Homo sapiens. Nature of the assay: To identify inhibition of the IFN signalling (Jak-Stat) pathway via expression of an eGFP reporter gene under the control of an IFN-stimulated response element (ISRE) containing MxA promoter. Particulars: 30 µM. The class given is functional.
Assay [6] addresses T4, Tyrosyl-tRNA synthetase, putative (Trypanosoma cruzi (strain CL Brener)) (UniProt Q4DSP6).
T4 sequence (whole entry): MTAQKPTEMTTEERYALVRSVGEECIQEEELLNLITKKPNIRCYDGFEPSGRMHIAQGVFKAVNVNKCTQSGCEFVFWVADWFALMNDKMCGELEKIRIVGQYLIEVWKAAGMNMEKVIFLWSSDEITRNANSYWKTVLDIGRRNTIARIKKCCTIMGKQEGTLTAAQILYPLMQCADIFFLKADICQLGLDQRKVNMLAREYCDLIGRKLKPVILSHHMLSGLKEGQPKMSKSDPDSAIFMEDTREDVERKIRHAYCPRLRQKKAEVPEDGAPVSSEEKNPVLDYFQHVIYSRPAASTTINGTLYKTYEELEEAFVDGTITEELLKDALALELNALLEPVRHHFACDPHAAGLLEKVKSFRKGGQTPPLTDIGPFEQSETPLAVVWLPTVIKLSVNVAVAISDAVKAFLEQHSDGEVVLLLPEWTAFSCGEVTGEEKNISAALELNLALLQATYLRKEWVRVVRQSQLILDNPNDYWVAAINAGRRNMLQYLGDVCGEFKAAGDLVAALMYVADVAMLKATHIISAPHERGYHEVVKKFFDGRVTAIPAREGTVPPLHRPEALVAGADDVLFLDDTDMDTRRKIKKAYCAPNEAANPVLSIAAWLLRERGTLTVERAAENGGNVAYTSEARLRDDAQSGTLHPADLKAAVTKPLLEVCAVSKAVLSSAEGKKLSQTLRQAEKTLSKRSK
Nature of the assay: Trypanosoma cruzi tyrosyl tRNA synthetase (TcYRS) _High Tyrosine SOP. Note: in the data most compounds retested in dose-response had high values. Format: functional. Particulars: 30 µM.

Assay [7] concerns the target T4, Tyrosyl-tRNA synthetase, putative (Trypanosoma cruzi (strain CL Brener)). Nature of the assay: Trypanosoma cruzi tyrosyl tRNA synthetase (TcYRS) SOP. Format: functional. Particulars: 30 µM.
The target of assay [8] is Chromo domain-containing protein 1 (Saccharomyces cerevisiae (strain ATCC 204508 / S288c) (Baker's yeast)) (UniProt P32657). Nature of the assay: ScCHD-1 Enzyme Inhibition Assay. Note: in the data most compounds retested in dose-response had high values. The class given is functional. Particulars: 30 µM.

The structures appear in SMILES notation. For part of these data: Potency and affinity values are given separately.

Protein translocase subunit SecA (Escherichia coli (strain K12)), sequence (P10408 whole entry): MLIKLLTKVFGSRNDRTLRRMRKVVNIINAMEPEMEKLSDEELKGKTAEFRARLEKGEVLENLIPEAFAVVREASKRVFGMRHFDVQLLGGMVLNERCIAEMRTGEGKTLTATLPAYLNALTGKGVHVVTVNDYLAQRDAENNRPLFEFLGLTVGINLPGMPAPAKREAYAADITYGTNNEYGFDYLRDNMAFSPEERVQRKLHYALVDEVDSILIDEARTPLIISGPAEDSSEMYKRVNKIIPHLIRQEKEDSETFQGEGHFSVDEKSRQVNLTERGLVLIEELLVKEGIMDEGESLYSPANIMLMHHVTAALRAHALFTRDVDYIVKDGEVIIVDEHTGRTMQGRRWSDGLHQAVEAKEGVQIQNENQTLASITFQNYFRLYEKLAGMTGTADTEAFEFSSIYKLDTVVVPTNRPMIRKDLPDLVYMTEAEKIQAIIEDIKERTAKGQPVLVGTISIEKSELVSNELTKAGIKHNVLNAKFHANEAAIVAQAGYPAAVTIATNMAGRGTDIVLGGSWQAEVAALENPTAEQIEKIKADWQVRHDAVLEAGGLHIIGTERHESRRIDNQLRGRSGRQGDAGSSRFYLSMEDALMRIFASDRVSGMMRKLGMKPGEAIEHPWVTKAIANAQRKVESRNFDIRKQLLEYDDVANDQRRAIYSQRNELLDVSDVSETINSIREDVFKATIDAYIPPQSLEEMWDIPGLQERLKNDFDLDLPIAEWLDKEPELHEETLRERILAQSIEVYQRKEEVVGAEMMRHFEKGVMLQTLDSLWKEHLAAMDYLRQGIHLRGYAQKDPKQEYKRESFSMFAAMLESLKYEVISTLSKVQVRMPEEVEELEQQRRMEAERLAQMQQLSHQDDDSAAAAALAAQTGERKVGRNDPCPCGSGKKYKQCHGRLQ
Chromo domain-containing protein 1 (Saccharomyces cerevisiae (strain ATCC 204508 / S288c) (Baker's yeast)), sequence (P32657 whole entry, the tested form may be a part): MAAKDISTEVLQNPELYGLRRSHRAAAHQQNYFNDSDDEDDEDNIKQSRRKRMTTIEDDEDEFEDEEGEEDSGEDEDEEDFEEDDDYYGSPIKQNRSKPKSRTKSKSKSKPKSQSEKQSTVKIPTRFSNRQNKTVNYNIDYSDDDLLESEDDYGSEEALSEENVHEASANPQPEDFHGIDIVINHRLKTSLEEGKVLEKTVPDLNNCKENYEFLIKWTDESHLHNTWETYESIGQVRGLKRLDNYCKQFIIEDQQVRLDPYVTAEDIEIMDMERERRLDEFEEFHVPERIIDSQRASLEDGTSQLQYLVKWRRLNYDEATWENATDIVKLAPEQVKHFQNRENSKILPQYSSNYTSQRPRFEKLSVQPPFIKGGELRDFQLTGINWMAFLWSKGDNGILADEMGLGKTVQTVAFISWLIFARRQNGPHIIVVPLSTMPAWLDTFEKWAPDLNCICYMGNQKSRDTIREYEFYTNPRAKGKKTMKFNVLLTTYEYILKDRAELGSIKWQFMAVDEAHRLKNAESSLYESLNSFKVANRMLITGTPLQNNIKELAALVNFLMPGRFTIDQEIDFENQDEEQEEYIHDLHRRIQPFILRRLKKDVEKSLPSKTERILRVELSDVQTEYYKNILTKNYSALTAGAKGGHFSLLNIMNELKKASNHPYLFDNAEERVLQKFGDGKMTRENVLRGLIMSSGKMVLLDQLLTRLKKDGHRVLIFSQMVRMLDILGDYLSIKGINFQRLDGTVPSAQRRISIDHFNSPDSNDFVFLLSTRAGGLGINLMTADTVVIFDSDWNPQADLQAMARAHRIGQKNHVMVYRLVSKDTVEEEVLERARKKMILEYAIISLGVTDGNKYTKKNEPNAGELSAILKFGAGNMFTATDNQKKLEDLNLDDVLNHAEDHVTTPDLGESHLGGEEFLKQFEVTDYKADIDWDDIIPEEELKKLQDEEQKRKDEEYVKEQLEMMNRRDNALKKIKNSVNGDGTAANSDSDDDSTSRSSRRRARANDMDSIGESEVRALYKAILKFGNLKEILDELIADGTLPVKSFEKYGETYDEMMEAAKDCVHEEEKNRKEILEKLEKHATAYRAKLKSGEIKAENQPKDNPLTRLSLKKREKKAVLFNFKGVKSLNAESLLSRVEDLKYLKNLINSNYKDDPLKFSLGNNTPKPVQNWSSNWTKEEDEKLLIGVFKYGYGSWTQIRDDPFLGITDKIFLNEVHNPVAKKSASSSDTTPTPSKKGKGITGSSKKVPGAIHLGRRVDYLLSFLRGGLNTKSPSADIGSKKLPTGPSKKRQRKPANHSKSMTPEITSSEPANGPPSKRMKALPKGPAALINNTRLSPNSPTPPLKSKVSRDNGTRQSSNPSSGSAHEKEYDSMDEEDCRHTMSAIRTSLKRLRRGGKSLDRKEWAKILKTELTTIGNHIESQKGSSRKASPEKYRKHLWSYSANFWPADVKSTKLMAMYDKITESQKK
Sialic acid-binding Ig-like lectin 9 (Homo sapiens), sequence (Q9Y336 whole entry): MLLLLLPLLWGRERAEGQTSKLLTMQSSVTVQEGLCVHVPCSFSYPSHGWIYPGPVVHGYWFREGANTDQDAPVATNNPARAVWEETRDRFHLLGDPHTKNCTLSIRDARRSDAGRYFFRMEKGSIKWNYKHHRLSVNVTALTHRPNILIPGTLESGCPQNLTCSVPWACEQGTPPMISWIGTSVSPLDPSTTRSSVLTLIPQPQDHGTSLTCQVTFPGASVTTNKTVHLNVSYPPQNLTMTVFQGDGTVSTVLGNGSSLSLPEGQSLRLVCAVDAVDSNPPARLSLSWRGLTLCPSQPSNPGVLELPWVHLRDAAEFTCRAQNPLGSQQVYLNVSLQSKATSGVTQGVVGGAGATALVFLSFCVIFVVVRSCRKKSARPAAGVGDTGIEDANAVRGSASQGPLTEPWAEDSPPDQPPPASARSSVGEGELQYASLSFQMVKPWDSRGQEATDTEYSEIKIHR

Take `Cc1ccc(SCC2CNc3nc4ccccc4c(=O)n32)c(C)c1` (stereo not given): the Percent Effect stood at 0.606% in assay [1]; 22.1% in assay [2]; 23.4% in assay [3]; 0.375% with Trypanosoma cruzi; 5.94% in assay [4]; 12.4% in assay [5]. For the same compound, the Percent Effect in the assay filed under Homo sapiens is 29.8%; in [6], 6.76%; in [7] it was -2.5%; in assay [8] it was -2.7%.
With `CC(C)c1cc(N2CCC(N)CC2)n2nccc2n1`, the Percent Effect in assay [1] is -7.82%; in [2], 5.41%; in [3] it was 8.57%; in the assay with Trypanosoma cruzi it was 11%; in assay [4] it was -3.15%; in assay [5], 20.6%. Moreover, the Percent Effect is 11.5% in the assay listed under Homo sapiens, 3.72% in [6], 17.1% in assay [7] and -1.59% in assay [8].
Take `Clc1ccccc1-c1nc(CNC2CCc3ncnn3C2)cs1` (stereo not given): the Percent Effect in assay [1] was -0.994%; in assay [2] it was -12.8%; in assay [3], -3.7%; in the assay on Trypanosoma cruzi, 4.6%; in [4], 0.41%; in assay [5] it was -0.427%. Besides, the Percent Effect was -12% in the assay listed under Homo sapiens, 2.39% in assay [6], 1.21% in assay [7] and 6.45% in assay [8].
`CCc1ccc(O)c(C(=O)NC2CCN(C(=O)OC)CC2)c1`: the Percent Effect is 0.0182% in assay [1]; 15.4% in assay [2]; -8.93% in [3]; -4.79% with Trypanosoma cruzi; 4.51% in assay [4]; 5.89% in [5]. Moreover, the Percent Effect in the assay filed under Homo sapiens was 36.6%; in assay [6], 5.26%; in [7], 13.2%; in [8] it was -4.89%.
In the case of `Cc1cnn(CC2CN(CC(=O)N(C)c3nccs3)CCO2)c1` (stereo not given), the Percent Effect in assay [1] is -4.67%; in assay [2], 8%; in [3], 4.67%; in the assay with Trypanosoma cruzi it was 0.201%; in assay [4] it was -2.66%; in [5], 9.75%. Besides, the Percent Effect is 13.5% in the assay filed under Homo sapiens, 4.74% in assay [6], 10.3% in assay [7] and -8.81% in [8].
As for `CN(C)CC(=O)N1C[C@H]2CCC[C@@]2(COc2ccccn2)C1`, the Percent Effect was -8.78% in assay [1]; 1.3% in assay [2]; 1.97% in assay [3]; -2.82% with Trypanosoma cruzi; -4.86% in [4]; 11.9% in [5]. Further, the Percent Effect in the assay filed under Homo sapiens is 7.53%; in [6] it was -0.526%; in assay [7] it was 5.13%; in assay [8] it was -0.114%.
Take `CC(=O)N1CCC(c2cc(C(F)(F)F)n3ccnc3n2)CC1`: the Percent Effect was -2.29% in [1]; 9.33% in assay [2]; -6.3% in assay [3]; 0.789% in the assay with Trypanosoma cruzi; 0.443% in assay [4]; 16.1% in assay [5]. Further, the Percent Effect in the assay listed under Homo sapiens is 6.98%; in [6], 7.41%; in assay [7], -25%; in assay [8], -32.2%.
With `CCOc1ncccc1C(=O)N1CCCC(c2nccn2CCOC)C1` (stereo not given), the Percent Effect in assay [1] was -8.34%; in [2] it was 5.41%; in [3], 1.4%; in the assay with Trypanosoma cruzi, -1.26%; in assay [4] it was -3.85%; in assay [5] it was 12.2%. Besides, the Percent Effect was 9.33% in the assay listed under Homo sapiens, 3.72% in assay [6], 12.2% in assay [7] and 2.21% in assay [8].
As to `O=C(Cc1n[nH]c2ccccc12)N1CCC(Nc2cccnn2)CC1`, the Percent Effect in [1] was -6.35%; in assay [2], 10.4%; in [3], 4.16%; in the assay on Trypanosoma cruzi it was 3.36%; in [4] it was -7.58%; in assay [5], 13.2%. Also, the Percent Effect was -4.05% in the assay listed under Homo sapiens, 5.88% in assay [6], 11.8% in [7] and -9.11% in assay [8].
On to `Cc1nc(C)n(CC2CCCN2Cc2nc3ccccc3n2C)n1` (stereo not given), for which the Percent Effect in assay [1] was -5.84%; in assay [2], 10.7%; in [3], 7.93%; in the assay with Trypanosoma cruzi, 1.81%; in assay [4], 3.55%; in assay [5] it was 17.6%. Moreover, the Percent Effect in the assay listed under Homo sapiens is 8.44%; in assay [6], 1.58%; in [7], 12.8%; in [8], -12.7%.
`CCCc1nc(C)c(C(=O)NCCN2CCN(CC)CC2)s1`: the Percent Effect in [1] was -3.24%; in assay [2], 0%; in assay [3], 11.4%; in the assay with Trypanosoma cruzi, 0.56%; in assay [4], -2.25%; in assay [5], -1.23%. The Percent Effect is 5.53% in the assay listed under Homo sapiens, 6.86% in assay [6], 9.41% in assay [7] and 3.6% in assay [8].
Regarding `O=c1[nH][nH]cc1-c1ccnc(NCCN2CCCC2)n1`, the Percent Effect is 3.78% in [1]; 10.7% in assay [2]; -2.82% in assay [3]; -4.82% with Trypanosoma cruzi; -8.87% in assay [4]; 7.38% in assay [5]. In addition, the Percent Effect is 13.2% in the assay listed under Homo sapiens, -4.74% in [6], -5.13% in [7] and -14.5% in assay [8].
